# Inconclusive results are not listed. A call without a number means that no potency is given here. Activity calls are given as the source filed them. Calls come from the whole dose curve; as a rule, active = well fitted activation curve with a large enough effect; inconclusive = small, poorly fitted or top-dose-only effect; inactive = flat fitted curve, though single readings scatter.
# Assay: qHTS assay to identify small molecule phospholipidosis (PLD) inducers (AID 1259344)
# Settings: HepG2 phospholipidosis, LipidTOX Red imaging, 24 h; series mostly up to 38.3 µM
# How it was run: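 Read-out is LipidTOX Red fluorescence (ex 595/em 615) imaged in HepG2 cells after 24 h compound exposure at 37 C, with Hoechst nuclear counterstain (ex 352/em 461) allowing per-cell normalisation.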
SMILES,Potency,PLD induction
CN=C(NC)NCc1ccccc1,inactive,–
C[C@@H]1C/C=C/C=C/C=C/C=C/[C@H](O[C@@H]2O[C@H](C)[C@@H](O)[C@H](N)[C@@H]2O)C[C@@H]2O[C@](O)(C[C@@H](O)C[C@H]3O[C@@H]3/C=C/C(=O)O1)C[C@H](O)[C@H]2C(=O)O,inactive,–
CCCCOC(=O)C(=O)Nc1cccc(-c2nn[nH]n2)c1,inactive,–
CC[C@H](CC[C@@H](C)[C@H]1CC[C@H]2[C@@H]3CC=C4C[C@@H](O)CC[C@]4(C)[C@H]3CC[C@]12C)C(C)C,inactive,–
COC(=O)CCC(=O)CN,inactive,–
CC(=O)N[C@@H](CC(=O)N[C@@H](CCC(=O)O)C(=O)O)C(=O)O,inactive,–
CCOC(=O)[C@H](CCc1ccccc1)N[C@H]1CCCN2CCC[C@@H](C(=O)O)N2C1=O,inactive,–
O=[N+]([O-])c1ccc(Oc2ccc(N=C=S)cc2)cc1,inactive,–
C=C1c2c(Cl)ccc(O)c2C(O)=C2C(=O)[C@]3(O)C(O)=C(C(N)=O)C(=O)[C@@H](N(C)C)[C@@H]3[C@@H](O)[C@H]12,inactive,–
O=C(O)c1cccc(/C=C2/C[C@@H]3[C@@H](/C=C/[C@@H](O)C4CCCCC4)[C@H](O)C[C@@H]3O2)c1,inactive,–
CC(=O)O[C@H]1CC[C@@]2(C)C(=CC[C@H]3[C@@H]4CC[C@H](C(C)=O)[C@@]4(C)CC[C@@H]32)C1,–,6.8% [at 7.66 µM] (inactive)
NNc1nnc(Cc2ccncc2)c2ccccc12,–,-2.11% [at 7.66 µM] (inactive)
CS(=O)(=O)NC(=O)CCC/C=C\C[C@H]1C(=O)C[C@@H](O)[C@@H]1/C=C/[C@H](O)COc1ccccc1,inactive,–
